Where “and” joins values, the source holds several entries; their conditions need not be identical. Equal values may be shown once. Screen size: about 5,500 compounds; about 2,000 (36%) were called active. About 18% were inconclusive and are not listed. Cut-off read from the data, not from the text of the source: active = normalized growth mostly below about 0.91 (no sharp cut-off); inconclusive = no clear call, values can overlap the other calls; inactive = mostly above about 0.92. Some of the results follow.
Assay: chemical genetic growth profiling, strain panel (AID 1159580);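 note: tested at 20 µM; growth read once vehicle control cultures reached saturation at 30 °C; 1 = growth at the plate median or of vehicle wells; lower values mean less growth of the strain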
Settings: S. cerevisiae deletion strains, growth OD

Measured: normalized growth

COc1cc2c(cc1OC)-c1cc3ccc(OC)c(OC)c3c[n+]1CC2
inactive: locus YAL013W, strain DEP1, stronger effect = lower value 0.993 | locus YAL021C, strain ccr4, stronger effect = lower value 0.988 | locus YAL026C, strain drs2, stronger effect = lower value 0.987 | locus YAL030W, strain snc1, stronger effect = lower value 0.988 | locus YBL061C, strain skt5, stronger effect = lower value 0.988 | locus YBR009C, strain hhf1, stronger effect = lower value 0.984 | locus YBR021W, strain FUR4, stronger effect = lower value 0.977 and 1.02 | locus YBR023C, strain chs3, stronger effect = lower value 0.983 | locus YBR171W, strain sec66, stronger effect = lower value 0.971 | locus YBR229C, strain ROT2, stronger effect = lower value 0.979 and 1 | locus YBR231C, strain swc5, stronger effect = lower value 0.981 | locus YBR279W, strain paf1, stronger effect = lower value 0.979 | locus YCL011C, strain gbp2, stronger effect = lower value 0.991 | locus YCL016C, strain dcc1, stronger effect = lower value 0.978 | locus YCL029C, strain bik1, stronger effect = lower value 0.991 and 1.01 | locus YCL061C, strain MRC1, stronger effect = lower value 0.989 | locus YCL069W, strain vba3, stronger effect = lower value 0.988 | locus YCR088W, strain abp1, stronger effect = lower value 0.98 | locus YDL005C, strain med2, stronger effect = lower value 0.975 | locus YDL035C, strain GPR1, stronger effect = lower value 1.1 and 0.985 | locus YDL040C, strain nat1, stronger effect = lower value 0.988 | locus YDL074C, strain BRE1, stronger effect = lower value 1.05 and 1.02 | locus YDL101C, strain DUN1, stronger effect = lower value 0.982 and 1.03 | locus YDL134C, strain PPH21, stronger effect = lower value 0.989 and 0.983 | locus YDL185W, strain tfp1, stronger effect = lower value 0.988 and 1.03 | locus YDL192W, strain arf1, stronger effect = lower value 0.991 and 1.01 | locus YDR001C, strain nth1, stronger effect = lower value 0.982 | locus YDR069C, strain doa4, stronger effect = lower value 0.976 | locus YDR101C, strain arx1, stronger effect = lower value 0.985 and 1.02 | locus YDR137W, strain rgp1, stronger effect = lower value 0.97 | locus YDR150W, strain NUM1, stronger effect = lower value 0.992 and 1.01 | locus YDR159W, strain sac3, stronger effect = lower value 0.999 | locus YDR162C, strain NBP2, stronger effect = lower value 1.01 and 1 | locus YDR195W, strain ref2 0.921 | locus YDR297W, strain sur2, stronger effect = lower value 0.984 | locus YDR318W, strain mcm21, stronger effect = lower value 0.987 and 1.01 | locus YDR334W, strain swr1, stronger effect = lower value 0.986 | locus YDR335W, strain msn5, stronger effect = lower value 0.99 | locus YDR388W, stronger effect = lower value 0.99 and 1.02 | locus YDR392W, strain spt3, stronger effect = lower value 1.01 | locus YDR502C, strain sam2, stronger effect = lower value 0.985 and 1.01 | locus YEL003W, strain gim4, stronger effect = lower value 0.99 | locus YEL037C, strain rad23, stronger effect = lower value 0.987 | locus YEL061C, strain CIN8 (second series), stronger effect = lower value 0.967 | locus YEL061C, strain CIN8, stronger effect = lower value 0.99 and 1.01 | locus YER015W, strain faa2, stronger effect = lower value 0.989 | locus YER016W, strain bim1, stronger effect = lower value 0.987 | locus YER110C, stronger effect = lower value 0.983 and 1.02 | locus YER111C, strain swi4, stronger effect = lower value 0.97 | locus YER155C, strain BEM2 (second series), stronger effect = lower value 0.909 | locus YER155C, strain BEM2, stronger effect = lower value 0.994 and 1.01 | locus YER167W, strain BCK2, stronger effect = lower value 0.977 and 0.997 | locus YFR010W, strain ubp6, stronger effect = lower value 0.969 | locus YGL078C, strain dbp3, stronger effect = lower value 0.991 and 1.01 | locus YGL086W, strain mad1, stronger effect = lower value 0.952 and 0.998 | locus YGL167C, strain pmr1, stronger effect = lower value 0.981 | locus YGL173C, strain kem1, stronger effect = lower value 0.98 | locus YGL227W, strain vid30, stronger effect = lower value 0.974 | locus YGL240W, strain doc1, stronger effect = lower value 0.969 | locus YGL248W, strain PDE1, stronger effect = lower value 0.983 and 1.02 | locus YGL253W, strain hxk2, stronger effect = lower value 0.996 | locus YGR078C, strain PAC10, stronger effect = lower value 1.01 | locus YGR135W, strain pre9, stronger effect = lower value 1 and 1.01 | locus YGR229C, strain SMI1, stronger effect = lower value 1.02 | locus YGR252W, strain gcn5, stronger effect = lower value 0.952 and 1.02 | locus YHR013C, strain ard1, stronger effect = lower value 0.966 | locus YHR027C, strain rpn1, stronger effect = lower value 0.975 | locus YHR030C, strain SLT2, stronger effect = lower value 0.989 and 1.04 and 1 | locus YHR079C, strain IRE1 (second series), stronger effect = lower value 0.991 and 1.02 | locus YHR079C, strain IRE1, stronger effect = lower value 1.03 | locus YHR094C, strain hxt1, stronger effect = lower value 0.991 and 1.02 | locus YHR129C, strain ARP1, stronger effect = lower value 0.987 and 1.01 | locus YHR142W, strain chs7, stronger effect = lower value 1.02 | locus YHR200W, strain rpn10, stronger effect = lower value 0.987 and 1 | locus YIL066C, strain RNR3, stronger effect = lower value 0.973 and 0.985 | locus YIL073C, strain SPO22, stronger effect = lower value 0.95 and 1.04 | locus YIL125W, strain kgd1, stronger effect = lower value 0.996 and 1.01 | locus YIR030C, strain dcg1, stronger effect = lower value 0.989 and 1.01 | locus YJL092W, strain hpr5, stronger effect = lower value 0.979 | locus YJL095W, strain BCK1 (second series), stronger effect = lower value 0.973 | locus YJL095W, strain BCK1, stronger effect = lower value 1 and 1.02 and 1.05 | locus YJL115W, strain asf1, stronger effect = lower value 0.975 | locus YJL129C, strain trk1, stronger effect = lower value 0.96 | locus YJL134W, strain LCB3, stronger effect = lower value 0.97 and 1 | locus YJL154C, strain vps35, stronger effect = lower value 0.98 | locus YJL164C, strain tpk1, stronger effect = lower value 0.98 | locus YJL166W, strain qcr8, stronger effect = lower value 0.974 | locus YJL168C, strain set2, stronger effect = lower value 0.989 and 1.02 | locus YJL187C, strain SWE1 (second series), stronger effect = lower value 0.997 and 1.05 | locus YJR043C, strain POL32, stronger effect = lower value 0.998 and 0.991 | locus YJR066W, strain TOR1, stronger effect = lower value 0.965

From PubChem BioAssay AID1159580 (chemical genetic matrix, 2015)
